Data from PubChem BioAssay.
The source made the active and inactive calls. Unless noted, no rule for the calls is given here.

Key:
[1] = A549 cell viability effects, profiling panel, calcein-AM fluorescence, 48 h, basal (AID 1162); conditions: higher = more signal; also: test concentration not given here
[2] = adipocyte viability effects, profiling panel, cell-based, 3T3-L1 adipocytes, calcein-AM fluorescence, 48 h, basal (AID 1163); conditions: 3T3-L1 adipocytes viability, higher = more signal; also: test concentration not given here
[3] = HepG2 cell viability effects, profiling panel, calcein-AM fluorescence, 48 h, basal (AID 1164); conditions: higher = more signal; also: test concentration not given here
[4] = MM1S cell viability effects, profiling panel, calcein-AM fluorescence, 48 h, basal (AID 1165); conditions: higher = more signal;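 also: viability of MM1S multiple myeloma cells under basal unstimulated conditions; test concentration not given here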
[5] = basal RPMI8226 viability, no added stimulus, profiling panel, cell-based, calcein-AM fluorescence, 48 h, PK04 Diversity Set (AID 1166); conditions: RPMI8226 myeloma viability, higher = more signal;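 also: cells grown under basal conditions without added stimulus; test concentration not given here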
[6] = basal HepG2 mitochondrial membrane potential changes, profiling panel, cell-based, JC-1 fluorescence, 24 h, 100 nL compound (AID 1167); conditions: higher = more signal; also: test concentration not given here
[7] = basal 3T3-L1 adipocyte mitochondrial potential changes, profiling panel, cell-based, JC-1 fluorescence, 3T3-L1 adipocytes, 24 h, 100 nL compound (AID 1168); conditions: JC-1 mitochondrial fluorescence, higher = more signal, called active from +8 up or from −8 down; also: test concentration not given here
[8] = basal RPMI8226 mitochondrial membrane potential changes, profiling panel, cell-based, JC-1 fluorescence, 24 h, 100 nL compound (AID 1169); conditions: RPMI8226 myeloma, JC-1 mitochondrial potential fluorescence, higher = more signal; also: test concentration not given here
[9] = basal MM1S mitochondrial membrane potential changes, profiling panel, cell-based, JC-1 fluorescence, 24 h, 100 nL compound (AID 1170); conditions: higher = more signal; also: test concentration not given here
[10] = A549 lung cancer cell viability effects, profiling panel, resazurin fluorescence, 24 h, PK04 Diversity Set (AID 1171); conditions: higher = more signal, called active from +8 up or from −8 down; also: test concentration not given here
[11] = HepG2 liver cancer cell viability effects, profiling panel, resazurin fluorescence, 24 h, PK04 Diversity Set (AID 1172); conditions: higher = more signal; also: test concentration not given here
[12] = basal S. cerevisiae growth modulation, no modifier, primary screen, OD600, strain BY4716, 24 h, basal condition (AID 1173); conditions: OD600, 24 h, higher = more signal, called active from +8 up or from −8 down
[13] = MM1S myeloma cell viability, profiling panel, resazurin fluorescence, basal, 24 h, PK04 Diversity Set (AID 1174); conditions: higher = more signal, called active from +8 up or from −8 down;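 also: MM1S multiple myeloma cell line; test concentration not given here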
[14] = molecular target: Dihydroorotate dehydrogenase (quinone), mitochondrial (Plasmodium falciparum (isolate 3D7)) (UniProt Q08210); assay: PfDHODH enzyme inhibitors, primary screen, biochemical, C-terminal His tag, absorbance 600 nm (AID 1175); conditions: DCIP absorbance 600 nm, higher = more signal, called active from +8 up or from −8 down;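 also: recombinant parasite enzyme with a five histidine tag at its C terminus; test concentration not given here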
[15] = P. aeruginosa biofilm formation inhibitors, primary screen, strain PAO1, LB-PBS medium, absorbance 600 nm (AID 1176); also: test concentration not given here; conditions: P. aeruginosa PAO1 growth/biofilm, A600, 12 h; higher = more signal
[16] = S. cerevisiae RM11-1a growth modifiers, primary screen, strain RM11-1a, OD600, basal, 24 h (AID 1177); conditions: OD600, 24 h, higher = more signal, called active from +8 up or from −8 down;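 also: cultures grown under basal conditions with no added stressor; test concentration not given here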
[17] = E. coli acrAB mutant growth effects, primary screen, E. coli filamentation inducers, strain DRC39, OD650, 24 h (AID 1178); conditions: higher = more signal, called active from +8 up or from −8 down;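 also: growth measured as culture turbidity by optical density at 650 nm; test concentration not given here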
[18] = E. coli acrAB mutant growth effects, primary screen, E. coli filamentation inducers, strain DRC39, OD650, 48 h (AID 1179);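 also: screen aims at cell division blockers that make cells filament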; conditions: E. coli DRC39 delta-acrAB growth, higher = more signal, called active from +8 up or from −8 down
[19] = RPMI8226 myeloma cell viability, profiling panel, resazurin fluorescence, basal, 24 h, PK04 Diversity Set (AID 1180); conditions: higher = more signal;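 also: RPMI8826 multiple myeloma cell line at 5000 cells per well; test concentration not given here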
[20] = molecular target: E3 ubiquitin-protein ligase XIAP (Homo sapiens) (UniProt P98170); assay: XIAP binders, primary screen, biophysical, small-molecule microarray, fluorescence 635 nm (AID 1181); conditions: small-molecule microarray binding, higher = more signal;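 also: score merges 667 nm emission and signal to noise over triplicate slides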
Sequence of E3 ubiquitin-protein ligase XIAP (Homo sapiens) (P98170 whole entry, looked up): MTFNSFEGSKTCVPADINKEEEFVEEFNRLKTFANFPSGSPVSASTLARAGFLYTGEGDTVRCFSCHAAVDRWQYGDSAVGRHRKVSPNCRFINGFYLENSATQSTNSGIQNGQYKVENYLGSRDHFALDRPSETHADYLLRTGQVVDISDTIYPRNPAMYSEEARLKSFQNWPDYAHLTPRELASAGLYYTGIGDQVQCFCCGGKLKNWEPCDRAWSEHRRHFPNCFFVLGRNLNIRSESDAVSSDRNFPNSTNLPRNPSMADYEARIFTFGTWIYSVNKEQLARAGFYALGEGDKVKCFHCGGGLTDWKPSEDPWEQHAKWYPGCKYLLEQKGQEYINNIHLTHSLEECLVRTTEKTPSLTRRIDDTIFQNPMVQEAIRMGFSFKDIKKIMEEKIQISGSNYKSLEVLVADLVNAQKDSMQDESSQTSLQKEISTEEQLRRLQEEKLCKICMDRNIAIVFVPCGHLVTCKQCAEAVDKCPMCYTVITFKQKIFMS

Sequence of Dihydroorotate dehydrogenase (quinone), mitochondrial (Plasmodium falciparum (isolate 3D7)) (Q08210 whole entry, looked up): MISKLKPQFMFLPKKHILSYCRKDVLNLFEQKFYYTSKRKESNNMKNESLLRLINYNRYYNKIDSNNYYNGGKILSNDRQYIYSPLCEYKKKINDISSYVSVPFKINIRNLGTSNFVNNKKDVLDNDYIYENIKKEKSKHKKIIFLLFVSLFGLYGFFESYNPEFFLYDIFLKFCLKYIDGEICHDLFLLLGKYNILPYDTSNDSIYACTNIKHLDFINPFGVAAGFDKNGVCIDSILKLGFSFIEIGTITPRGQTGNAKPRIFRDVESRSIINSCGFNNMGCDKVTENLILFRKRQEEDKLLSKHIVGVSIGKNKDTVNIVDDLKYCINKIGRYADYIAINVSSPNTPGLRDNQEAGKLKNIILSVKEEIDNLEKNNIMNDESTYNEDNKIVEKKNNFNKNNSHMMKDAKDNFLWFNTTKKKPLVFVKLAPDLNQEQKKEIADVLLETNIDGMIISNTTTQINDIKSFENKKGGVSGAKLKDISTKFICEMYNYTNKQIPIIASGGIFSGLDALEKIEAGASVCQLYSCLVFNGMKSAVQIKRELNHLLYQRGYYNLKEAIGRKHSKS

SMILES | z-score [1] | z-score [2] | z-score [3] | z-score [4] | z-score [5] | z-score [6] | z-score [7] | z-score [8] | z-score [9] | z-score [10] | z-score [11] | z-score [12] | z-score [13] | composite z-score [14] | z-score [15] | z-score [16] | z-score [17] | z-score [18] | z-score [19] | composite z-score [20]
C=C(COC)C(=O)CC[C@H](OC(=O)c1ccccc1-c1ccccc1C(=O)O)c1cccc(OCCO)c1 | -0.339 | -0.765 | -2.08 | -1.12 | -0.28 | -2.01 | 0.414 (inactive) | 0.231 | -0.0895 | -1.46 (inactive) | -1.06 | -17.1 (active) | -0.805 (inactive) | -6.66 (inactive) | 1.99 (inactive) | -5.09 (inactive) | -1.27 (inactive) | -1.04 (inactive) | -0.858 | 0.511
CCCC[C@@H]1C[C@H]1[C@@H](NC(=O)c1ccccc1)c1ccccc1C(F)(F)F | -0.407 | 0.128 | -0.0379 | -1.69 | -0.947 | -1.06 | -0.895 (inactive) | -0.472 | -0.573 | 2.38 (inactive) | 0.826 | 0.66 (inactive) | -0.159 (inactive) | -0.454 (inactive) | 0.951 (inactive) | -0.114 (inactive) | -0.372 (inactive) | -0.464 (inactive) | 0.0311 | -0.261
CCCC=C(CCC)[C@@H](NS(=O)(=O)c1ccc(-c2ccccc2)cc1)c1ccc(C(=O)OC)cc1 | -1.34 | 0.906 | -1.52 | -1.18 | -2.93 | -4.34 | 0.0846 (inactive) | 0.326 | -1.78 | 1.35 (inactive) | 0.0252 | 1.72 (inactive) | 0.303 (inactive) | -4.09 (inactive) | 2.67 (inactive) | 0.239 (inactive) | -0.811 (inactive) | -0.299 (inactive) | 0.305 | -0.0948
COCCOC(=O)N1C(=O)[C@@]2(c3cc(C#CCNC(N)=O)ccc31)[C@H](c1ccccc1OCCO)N1[C@H](c3ccccc3)[C@H](c3ccccc3)OC(=O)[C@H]1[C@@H]2C(=O)NC[C@H](O)c1ccccc1 | -0.991 | -0.574 | 0.0681 | -0.344 | 0.941 | -1.64 | 0.392 (inactive) | -0.305 | -0.803 | 0.868 (inactive) | 0.904 | 2.79 (inactive) | 0.335 (inactive) | 1.03 (inactive) | 0.87 (inactive) | 2.1 (inactive) | 0.183 (inactive) | -0.32 (inactive) | 0.152 | -0.0911
C=CCOC(=O)[C@@H]1[C@H]2C(=O)O[C@H](c3ccccc3)[C@H](c3ccccc3)N2[C@H](c2ccc(OCCOC(=O)[C@H]3C[C@H]4C(=O)N[C@@H](CCCCNC(C)=O)C(=O)N4[C@H]3c3ccc(O)cc3)cc2)[C@@]12C(=O)Nc1ccc(I)cc12 | -0.778 | -0.796 | -0.931 | -0.989 | 0.572 | -0.422 | 0.725 (inactive) | -0.324 | -0.99 | 0.213 (inactive) | -0.0657 | 1.87 (inactive) | -0.967 (inactive) | 0.626 (inactive) | 2.56 (inactive) | 2.34 (inactive) | -0.0715 (inactive) | -0.649 (inactive) | -0.145 | -0.0566
COCCOC(=O)N1C(=O)[C@@]2(c3cc(C#CC4=CCCCC4)ccc31)[C@H](C(=O)NC[C@H](O)c1ccccc1)[C@H]1C(=O)O[C@H](c3ccccc3)[C@H](c3ccccc3)N1[C@@H]2c1ccccc1OCCO | -1.03 | -0.383 | -3.29 | -3.21 | -4.04 | -1.46 | 2.6 (inactive) | -0.804 | -1.67 | -1.43 (inactive) | -1.57 | 1.76 (inactive) | -4.83 (inactive) | 0.271 (inactive) | 3.52 (inactive) | 2.69 (inactive) | -0.504 (inactive) | -0.542 (inactive) | -4.64 | 0.175
CCC1=C2CN(Cc3ccccc3Br)[C@@H]([C@@H](O)Cc3ccccc3)C2C=CCC1 (stereo not given in full) | 0.596 | 2.48 | 0.155 | -3.24 | -3.99 | 1.42 | -0.473 (inactive) | -0.981 | -2.18 | 1.07 (inactive) | 0.596 | -5.76 (inactive) | -1.3 (inactive) | -2.74 (inactive) | -0.693 (inactive) | -0.177 (inactive) | 1 (inactive) | 0.441 (inactive) | -1.25 | 0.0451
Cc1ccc(S[C@]2(C(=O)NC(C)C)CC(=O)N(Cc3cc(C(F)(F)F)cc(C(F)(F)F)c3)[C@@H]2c2ccc(CO)cc2I)cc1 | 0.813 | -0.477 | 0.678 | -1.66 | -2.24 | 0.517 | 0.667 (inactive) | -0.455 | -1.79 | -0.101 (inactive) | 0.53 | -2.86 (inactive) | -2.27 (inactive) | 0.4 (inactive) | 0.447 (inactive) | -0.59 (inactive) | 0.498 (inactive) | 1.02 (inactive) | -2.55 | -0.209
C=CCC(OC(C)=O)[C@@H]1[C@@H](N(Cc2ccc(-c3cccc(C(F)(F)F)c3)o2)C(=O)Cc2ccc(F)cc2)c2cc(OCCCO)ccc2N1C(=O)c1ccc(-c2ccccc2)cc1 (stereo not given in full) | 0.468 | 0.145 | 0.536 | 1.16 | -0.147 | 1.88 | -1.64 (inactive) | -0.582 | 0.286 | 0.303 (inactive) | -0.138 | -0.0284 (inactive) | 0.314 (inactive) | -0.262 (inactive) | 1.11 (inactive) | -0.12 (inactive) | -0.124 (inactive) | -0.143 (inactive) | 0.171 | -0.184
